In all, about 330,000 compounds went through this assay and about 5,800 (1.8%) were called active.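 The calls were made as follows: active = inhibition above about 50% at the single tested dose (limit read from the data); inactive = the rest.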 What follows is part of a selection rich in actives, with near analogues and random picks from the rest.
What follows are compounds tested against Sentrin-specific protease 6 (Homo sapiens) (UniProt Q9GZR1) (assay: SENP6 protease inhibitors, primary screen, biochemical, luminescence, uHTS (AID 2599;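 also: plate controls were DMSO wells with enzyme for no effect and DMSO wells lacking enzyme for full effect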)). Conditions: Recombinant SENP6 catalytic domain, aminoluciferin luminescence; at 10 µM; stronger effect = higher value.
Chain of Sentrin-specific protease 6 (Homo sapiens) (Q9GZR1 628-1112 limits assumed): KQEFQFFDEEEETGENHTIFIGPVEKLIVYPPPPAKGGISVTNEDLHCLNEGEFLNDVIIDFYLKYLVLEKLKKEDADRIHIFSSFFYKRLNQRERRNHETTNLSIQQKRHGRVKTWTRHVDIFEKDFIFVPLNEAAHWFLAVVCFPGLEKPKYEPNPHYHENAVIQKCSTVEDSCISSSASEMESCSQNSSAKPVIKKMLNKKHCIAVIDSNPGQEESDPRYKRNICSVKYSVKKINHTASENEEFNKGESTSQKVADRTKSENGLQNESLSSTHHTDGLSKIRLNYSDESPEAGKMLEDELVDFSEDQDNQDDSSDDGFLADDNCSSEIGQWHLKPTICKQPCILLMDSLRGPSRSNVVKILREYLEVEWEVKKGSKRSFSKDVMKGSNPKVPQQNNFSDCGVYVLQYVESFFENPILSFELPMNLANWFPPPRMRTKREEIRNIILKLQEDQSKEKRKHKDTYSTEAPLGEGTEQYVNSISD
With `O=C(/C=C/c1ccc2c(c1)OCO2)NCc1ccc(F)cc1` the inhibition was 1.24% (inactive).
`NC(=O)c1ccc(Nc2ccc3nonc3c2[N+](=O)[O-])cc1` was tested, and the inhibition was 6.58% (inactive).
For `CC(=O)O[C@H]1c2ccccc2-c2ccccc2[C@@H]1OC(C)=O`, the inhibition was 8.21% (inactive).
In the case of `CCOc1ccccc1NC(=O)Cn1nnc(C(=O)NCc2cccs2)c1N`, the inhibition is reported as 10.8% (inactive).
For `CCOC(=O)c1cnc(COc2ccccc2Cl)[nH]c1=O`, the inhibition was -27.6% (inactive).
For `O=[N+]([O-])c1c(NCCO)cc(Sc2nc3ccccc3s2)c2nonc12`, the inhibition was 79.3% (active).
For `O=C(O)CC(Cn1cnnn1)c1ccccc1` (stereo not given), the inhibition was -0.459% (inactive).
With `Cc1cccc(C(=O)Nc2nnc(S(=O)(=O)N3CCCCCC3)s2)c1` the inhibition was 33.1% (inactive).
With `N#Cc1ccc(C2N=C(c3ccccc3)NO2)cc1` (stereo not given) the inhibition was 53% (active).
`Cc1cccc(NS(=O)(=O)c2ccc(C(=O)NCC(C)(C)N3CCOCC3)cc2)c1C` was tested, and the inhibition was 4.82% (inactive).
`COC(=O)c1scc(S(=O)(=O)C(C)(C)C)c1-n1cccc1` was tested, and the inhibition was -3.91% (inactive).
For `O=C(c1ccc2nc(N3CCOCC3)sc2c1)N1CCN(c2ccc(Cl)cc2)CC1`, the inhibition was -6.6% (inactive).
With `C/C(=N\NC(=O)CC(C)C)c1c(C(F)(F)F)[nH]n(-c2nc3ccccc3s2)c1=O` the inhibition was 98% (active).
`O=C(Nc1nnc(S(=O)(=O)N2CCCCCC2)s1)c1cccc(Br)c1` was tested, and the inhibition was 75.4% (active).
For `Cc1cccc(NC(=O)c2cccnc2Cl)n1`, the inhibition was 24.9% (inactive).
In the case of `O=C(CN1CCCSc2ccccc21)N1CCN(S(=O)(=O)c2cccc(F)c2)CC1`, the inhibition is reported as -22.3% (inactive).
For `c1ccc(C2CCC(N3CCC(N4CCCCC4)CC3)CC2)cc1` (stereo not given), the inhibition was -12.6% (inactive).
With `Oc1ccc(Br)cc1/C=N/Nc1ccccn1` the inhibition was 14.9% (inactive).
`CC(NC(=O)Nc1cccc([N+](=O)[O-])c1)c1ccc2c(c1)OCO2` (stereo not given) was tested, and the inhibition was -3.48% (inactive).
For `Cc1cc2c(cc1C)N(Cc1ccccc1)C1=NCCCN12`, the inhibition was -12.7% (inactive).
With `O=C(Cc1ccc(S(=O)(=O)N2CCOCC2)s1)NCCC(c1ccccc1)c1ccccc1` the inhibition was -9.6% (inactive).
With `COc1cccc(C(=O)Nc2nnc(S(=O)(=O)N(C)c3ccccc3)s2)c1` the inhibition was 12.8% (inactive).
`O=C(Nc1ccccc1)O/N=C1/CCCc2occc21` was tested, and the inhibition was -12.8% (inactive).
For `CCCN(CCc1ccccc1)C1CCc2c(O)cccc2C1` (stereo not given), the inhibition was -8.37% (inactive).
For `COc1cc(/C=N/Nc2nn3cnnc3c3ccccc23)cc(OC)c1OC`, the inhibition was 2.31% (inactive).
For `COc1ccc(C(=O)/C=C/Nc2ccccn2)cc1`, the inhibition was 97.2% (active).
For `CCCCN(CC)C(=O)C1CCCN(S(=O)(=O)c2cccc3nsnc23)C1` (stereo not given), the inhibition was 8.83% (inactive).
For `CCOc1ncccc1C(=O)Nc1ccc(S(=O)(=O)Nc2nc(C)cc(C)n2)cc1`, the inhibition was -19.1% (inactive).
With `CN1C(=O)/C(=C\c2cc(Br)cs2)c2ccccc21` the inhibition was 66.3% (active).
With `O=C(Nc1ccccc1)c1cc2ccccc2[nH]1` the inhibition was 86.2% (active).
In the case of `CSc1ccccc1NC(=O)c1cc(C2CC2)on1`, the inhibition is reported as 52% (active).
In the case of `CN(C)CCCNC(=O)c1cc(C(=O)Cc2ccc(Cl)cc2)c[nH]1`, the inhibition is reported as -9.62% (inactive).
With `CC(=O)N(C1=C(Cl)C(=O)c2ccccc2C1=O)c1ccc(C(=O)O)cc1` the inhibition was 81.4% (active).
`CCC(CO)Oc1cc(NC(=O)c2ccc(Cl)cc2)c2ncn(C(C)C)c2c1` (stereo not given) was tested, and the inhibition was -20.3% (inactive).
For `N/C(=N\OC(=O)c1ccc([N+](=O)[O-])cc1)c1ccccn1`, the inhibition was 93.3% (active).
In the case of `CCOC(=O)C(C)n1cnc2sc(C)c(C)c2c1=O` (stereo not given), the inhibition is reported as -17.3% (inactive).
`Cc1ccc(-c2ccnc3nc(Sc4ncc(C(F)(F)F)cc4Cl)nn23)cc1` was tested, and the inhibition was 3.77% (inactive).
In the case of `O=C(Nc1nnc(C2CC2)s1)c1cc(Cl)sc1Cl`, the inhibition is reported as 4.15% (inactive).
`N/C(=N\OC(=O)CC1CCCCC1)c1ccccc1` was tested, and the inhibition was 40.3% (inactive).
In the case of `Cc1ccc(-n2cc3ccc([N+](=O)[O-])cc3n2)cc1`, the inhibition is reported as 86.9% (active).
In the case of `O=C(Cc1ccc(S(=O)(=O)N2CCCC2)s1)NC1CCCCCC1`, the inhibition is reported as -13.1% (inactive).
With `COc1ccc(C(=O)OCC(=O)c2cc(C)n(CC3CCCO3)c2C)cc1[N+](=O)[O-]` (stereo not given) the inhibition was -1.02% (inactive).
In the case of `O=C(CCNC(=O)c1ccccc1)Nc1nc2ccccc2s1`, the inhibition is reported as -6.27% (inactive).
`C[C@@H]1CN([C@@H](C)CO)C(=O)c2cccc(NS(=O)(=O)c3ccc(F)cc3)c2O[C@H]1CN(C)C(=O)NC1CCCCC1` was tested, and the inhibition was -9.28% (inactive).
For `Oc1c(C=Nc2cccc3nsnc23)ccc2ccccc12`, the inhibition was 94.6% (active).
With `Cc1ccc(-c2cc(C(=O)N/N=C/C=C/c3ccccc3)n[nH]2)o1` the inhibition was 1.41% (inactive).
With `COc1cccc(C(=O)Nc2ccc(N3CCCC3)cc2)c1` the inhibition was 97.6% (active).
In the case of `COc1ccc2cc(C(=O)C3CCCN(C(=O)c4sc(C)nc4C)C3)ccc2c1` (stereo not given), the inhibition is reported as -16.8% (inactive).
`N=c1oc2ccccc2cc1C(=O)NCc1ccccc1` was tested, and the inhibition was -3.97% (inactive).
With `C[n+]1ccc(C(=O)NCc2ccccc2)cc1` the inhibition was -12.9% (inactive).
In the case of `CN(CC(=O)Nc1ccc(Cl)cc1)CC(=O)Nc1cccc2ccccc12`, the inhibition is reported as -2.99% (inactive).
For `COc1ccccc1NC(=O)c1c(Br)cnn1C`, the inhibition was -0.608% (inactive).
In the case of `CC(C)(CNC(=O)c1ccc(Cl)c(S(=O)(=O)N2CCc3ccccc3C2)c1)N1CCOCC1`, the inhibition is reported as -0.183% (inactive).
For `COc1ccc(-c2cn3cccnc3n2)cc1`, the inhibition was -11.4% (inactive).
In the case of `COc1cc(C(=O)OC2CCOC2=O)c([N+](=O)[O-])cc1OC` (stereo not given), the inhibition is reported as -15.4% (inactive).
For `N#Cc1ccccc1NC(=O)c1ccc2c(c1)OCO2`, the inhibition was -12.5% (inactive).
In the case of `Cc1cc(C)nc(-n2nc(C)cc2NC(=O)c2ccc(F)cc2F)n1`, the inhibition is reported as 6.48% (inactive).
`C/C(=C\C(=O)c1cccnc1)Nc1ccc(C)c(C)c1` was tested, and the inhibition was 6.26% (inactive).
With `CC(C)C(=O)Nc1ccc(C(=O)NNC(=O)c2cccs2)cc1` the inhibition was 3.9% (inactive).
`O=C(c1ccc(F)cc1)n1cc(C(=S)N2CCOCC2)c2ccccc21` was tested, and the inhibition was 5.26% (inactive).
In the case of `O=c1[nH]c(CN2CCOCC2)nc2cc(Cl)ccc12`, the inhibition is reported as 0.886% (inactive).
`O=C(CCN1C(=O)[C@H]2CC=CC[C@H]2C1=O)NCc1nc(-c2ccccc2)no1` was tested, and the inhibition was -11% (inactive).
For `Cc1cc(C(=O)N2CCC(C(=O)O)CC2)c(C(F)(F)F)o1`, the inhibition was -4.3% (inactive).
For `CCCn1nnc(NC(=O)COc2ccc(CC)cc2)n1`, the inhibition was 1.27% (inactive).
`O=C(NC1CC1)C1CCCN(C(=O)NC2CCCCC2)C1` (stereo not given) was tested, and the inhibition was -5.19% (inactive).
